Reference: PubChem BioAssay AID1159580 (chemical genetic matrix, 2015)
Where “and” joins values, the source holds several entries; their conditions need not be identical. Identical values can stand only once. The campaign covered roughly 5,500 compounds. About 2,000 (36%) were called active. Inconclusive results (about 18%) are left out. Cut-off read from the data, not from the text of the source: active = normalized growth mostly below about 0.91 (no sharp cut-off); inconclusive = no clear call, values can overlap the other calls; inactive = mostly above about 0.92. The list shows a part of the results.

Assay: chemical genetic growth profiling, strain panel (AID 1159580);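 note: tested at 20 µM; growth read once vehicle control cultures reached saturation at 30 °C; 1 = growth at the plate median or of vehicle wells; lower values mean less growth of the strain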
Conditions: S. cerevisiae deletion strains, growth OD

Measured: normalized growth

NC12CC3CC(CC(C3)C1)C2
inactive: locus YAL021C, strain ccr4, hits give low values 0.977 | locus YAL026C, strain drs2, hits give low values 0.996 | locus YAL030W, strain snc1, hits give low values 1.01 | locus YAL040C, strain CLN3, hits give low values 0.968 | locus YBL061C, strain skt5, hits give low values 1.01 | locus YBR009C, strain hhf1, hits give low values 0.99 | locus YBR021W, strain FUR4, hits give low values 0.992 | locus YBR023C, strain chs3, hits give low values 1.01 | locus YBR171W, strain sec66, hits give low values 1.01 | locus YBR229C, strain ROT2, hits give low values 1 | locus YBR231C, strain swc5, hits give low values 1.03 | locus YBR279W, strain paf1, hits give low values 0.994 | locus YCL011C, strain gbp2, hits give low values 0.985 | locus YCL016C, strain dcc1, hits give low values 0.977 | locus YCL029C, strain bik1, hits give low values 1.02 | locus YCL061C, strain MRC1 (second series), hits give low values 0.991 | locus YCL061C, strain MRC1, hits give low values 1.04 | locus YCL069W, strain vba3, hits give low values 1.01 | locus YCR088W, strain abp1, hits give low values 1.01 | locus YDL005C, strain med2, hits give low values 0.987 | locus YDL035C, strain GPR1, hits give low values 1.01 | locus YDL040C, strain nat1, hits give low values 1 | locus YDL074C, strain BRE1, hits give low values 1.02 | locus YDL101C, strain DUN1, hits give low values 1.02 | locus YDL134C, strain PPH21, hits give low values 1 | locus YDL185W, strain tfp1, hits give low values 1.02 | locus YDL192W, strain arf1, hits give low values 1.03 | locus YDR001C, strain nth1, hits give low values 0.995 | locus YDR069C, strain doa4, hits give low values 1.01 | locus YDR101C, strain arx1, hits give low values 1.03 | locus YDR137W, strain rgp1, hits give low values 1.03 | locus YDR150W, strain NUM1, hits give low values 0.992 | locus YDR159W, strain sac3, hits give low values 0.989 | locus YDR162C, strain NBP2, hits give low values 1.02 | locus YDR195W, strain ref2 1 | locus YDR297W, strain sur2, hits give low values 1.01 | locus YDR318W, strain mcm21, hits give low values 1.02 | locus YDR334W, strain swr1, hits give low values 0.994 | locus YDR335W, strain msn5, hits give low values 1.01 | locus YDR363W, strain ESC2, hits give low values 1.04 | locus YDR388W, hits give low values 1.02 | locus YDR392W, strain spt3, hits give low values 0.96 | locus YDR502C, strain sam2, hits give low values 1.01 | locus YEL003W, strain gim4, hits give low values 1.03 | locus YEL037C, strain rad23, hits give low values 0.995 | locus YEL061C, strain CIN8 (second series), hits give low values 0.998 | locus YEL061C, strain CIN8, hits give low values 1.01 | locus YER002W, strain NOP16, hits give low values 0.993 | locus YER015W, strain faa2, hits give low values 1.01 | locus YER016W, strain bim1, hits give low values 0.996 | locus YER110C, hits give low values 1.03 | locus YER111C, strain swi4, hits give low values 0.998 | locus YER155C, strain BEM2 (second series), hits give low values 1.05 | locus YER155C, strain BEM2, hits give low values 0.998 | locus YER167W, strain BCK2, hits give low values 1 | locus YFR010W, strain ubp6, hits give low values 1.01 | locus YGL078C, strain dbp3, hits give low values 1.02 | locus YGL086W, strain mad1, hits give low values 1.01 | locus YGL167C, strain pmr1, hits give low values 1 | locus YGL173C, strain kem1, hits give low values 1.03 | locus YGL227W, strain vid30, hits give low values 1 | locus YGL240W, strain doc1, hits give low values 1.04 | locus YGL248W, strain PDE1, hits give low values 1.03 | locus YGL253W, strain hxk2, hits give low values 0.98 | locus YGR078C, strain PAC10, hits give low values 0.999 | locus YGR135W, strain pre9, hits give low values 1.01 | locus YGR229C, strain SMI1, hits give low values 1.01 | locus YGR252W, strain gcn5, hits give low values 1.03 | locus YHR013C, strain ard1, hits give low values 1 | locus YHR027C, strain rpn1, hits give low values 0.996 | locus YHR030C, strain SLT2, hits give low values 1 | locus YHR079C, strain IRE1 (second series), hits give low values 1.03 | locus YHR079C, strain IRE1, hits give low values 1.02 | locus YHR094C, strain hxt1, hits give low values 1.01 | locus YHR129C, strain ARP1, hits give low values 1.01 | locus YHR142W, strain chs7, hits give low values 0.995 | locus YHR200W, strain rpn10, hits give low values 1.02 | locus YIL066C, strain RNR3, hits give low values 1.02 | locus YIL073C, strain SPO22, hits give low values 1.11 | locus YIL125W, strain kgd1, hits give low values 1.02 | locus YIR030C, strain dcg1, hits give low values 1.02 | locus YJL092W, strain hpr5, hits give low values 1.01 | locus YJL095W, strain BCK1 (second series), hits give low values 1.01 | locus YJL095W, strain BCK1, hits give low values 1.02 and 1.03 | locus YJL115W, strain asf1, hits give low values 0.999 | locus YJL129C, strain trk1, hits give low values 1.01 | locus YJL134W, strain LCB3, hits give low values 1.01 | locus YJL154C, strain vps35, hits give low values 0.998 | locus YJL164C, strain tpk1, hits give low values 0.98 | locus YJL166W, strain qcr8, hits give low values 1.04 | locus YJL168C, strain set2, hits give low values 1.02 | locus YJL187C, strain SWE1 (second series), hits give low values 1.03 | locus YJL187C, strain SWE1, hits give low values 1.01 | locus YJR043C, strain POL32, hits give low values 0.986 | locus YJR066W, strain TOR1, hits give low values 0.988 | locus YJR075W, strain HOC1, hits give low values 1.02 | locus YKL009W, strain mrt4, hits give low values 1.02 | locus YKL068W, hits give low values 1.01 | locus YKL085W, strain MDH1 (second series), hits give low values 1.01 | locus YKL085W, strain MDH1, hits give low values 1.01 | locus YKL160W, strain elf1, hits give low values 1.02 | locus YKR001C, strain vps1, hits give low values 1.01 | locus YKR026C, strain gcn3, hits give low values 1 | locus YKR091W, strain srl3, hits give low values 1 | locus YLL001W, strain dnm1, hits give low values 1.02 | locus YLL026W, hits give low values 1.01 | locus YLL041C, strain sdh2, hits give low values 0.993 | locus YLR027C, strain aat2, hits give low values 1.01 | locus YLR039C, strain RIC1, hits give low values 1.04 | locus YLR058C, strain SHM2, hits give low values 1.02 | locus YLR102C, strain apc9, hits give low values 1.02 | locus YLR113W, strain HOG1, hits give low values 1.04 | locus YLR221C, strain rsa3, hits give low values 0.986 | locus YLR258W, strain gsy2, hits give low values 0.993 | locus YLR262C, strain YPT6 (second series), hits give low values 1.03 | locus YLR262C, strain YPT6, hits give low values 1.07 | locus YLR268W, strain sec22, hits give low values 1.02 | locus YLR320W, strain mms22, hits give low values 0.977 | locus YLR330W, strain CHS5, hits give low values 1.01 | locus YLR342W, strain FKS1 (second series), hits give low values 0.997 | locus YLR342W, strain FKS1, hits give low values 1.03 | locus YLR357W, strain rsc2, hits give low values 0.993 | locus YLR370C, strain arc18, hits give low values 1 | locus YLR371W, strain rom2, hits give low values 1.02 | locus YLR384C, strain iki3, hits give low values 0.998 | locus YLR418C, strain cdc73, hits give low values 1.04 | locus YML016C, strain PPZ1, hits give low values 1.01 | locus YML032C, strain rad52, hits give low values 1.01 | locus YML120C, strain ndi1, hits give low values 1.03 | locus YML124C, strain tub3, hits give low values 1.02 | locus YMR058W, strain fet3, hits give low values 1.01 | locus YMR078C, strain ctf18, hits give low values 1.04 | locus YMR125W, strain sto1, hits give low values 0.999 | locus YMR129W, hits give low values 1 | locus YMR205C, strain PFK2, hits give low values 1.01 | locus YMR223W, strain ubp8, hits give low values 1.02 | locus YMR231W, strain pep5, hits give low values 0.999 | locus YMR307W, strain GAS1, hits give low values 0.933 | locus YNL067W, strain RPL9B, hits give low values 1.03 | locus YNL071W, strain lat1, hits give low values 0.989 | locus YNL128W, strain TEP1, hits give low values 0.983 | locus YNL153C, strain GIM3, hits give low values 1 | locus YNL175C, strain NOP13, hits give low values 0.996 | locus YNL183C, strain NPR1, hits give low values 0.972 | locus YNL197C, strain WHI3, hits give low values 0.978 | locus YNL209W, strain ssb2, hits give low values 0.989 | locus YNL224C, strain SQS1, hits give low values 1.01 | locus YNL233W, strain BNI4, hits give low values 1.02 | locus YNL248C, strain rpa49, hits give low values 0.994 | locus YNL250W, strain rad50, hits give low values 1.04 | locus YNL271C, strain bni1, hits give low values 1.03 | locus YNL298W, strain CLA4, hits give low values 1.02 | locus YNL307C, strain MCK1, hits give low values 1.03 | locus YNL322C, strain KRE1 (second series), hits give low values 0.999 | locus YNL322C, strain KRE1, hits give low values 1 | locus YNR049C, strain mso1, hits give low values 1 | locus YNR052C, strain pop2, hits give low values 1.02 | locus YOL006C, strain TOP1, hits give low values 1.1 | locus YOL012C, strain htz1 1.89 | locus YOL147C, strain pex11, hits give low values 1.03 | locus YOR001W, strain rrp6, hits give low values 1.05 | locus YOR061W, strain CKA2, hits give low values 1.02 | locus YOR069W, strain VPS5, hits give low values 1.01 | locus YOR070C, strain gyp1, hits give low values 0.99 | locus YOR080W, strain dia2, hits give low values 1.01 | locus YOR083W, strain WHI5 (second series), hits give low values 1 | locus YOR083W, strain WHI5, hits give low values 0.994 | locus YOR106W, strain vam3, hits give low values 1.04 | locus YOR136W, strain idh2, hits give low values 1.03 | locus YOR144C, strain elg1, hits give low values 1.02 | locus YOR184W, strain ser1, hits give low values 1.02 | locus YOR231W, strain MKK1, hits give low values 1.02 | locus YOR265W, strain rbl2, hits give low values 1.01 | locus YOR270C, strain vph1, hits give low values 1.03 | locus YOR290C, strain snf2, hits give low values 0.97 | locus YOR316C, strain cot1, hits give low values 1.02 | locus YPL051W, strain arl3, hits give low values 1.02 | locus YPL055C, strain LGE1, hits give low values 1.01 | locus YPL078C, strain atp4, hits give low values 1.05 | locus YPL106C, strain sse1, hits give low values 0.986 | locus YPL240C, strain hsp82, hits give low values 1.01 | locus YPL241C, strain CIN2, hits give low values 1 | locus YPL256C, strain CLN2, hits give low values 1.02 | locus YPR119W, strain clb2, hits give low values 1.02 | locus YPR141C, strain kar3, hits give low values 1.03 | locus YPR163C, strain tif3, hits give low values 1.02 | locus YPR167C, strain met16, hits give low values 1.03 | strain wtn01, hits give low values 1.01
